GCN5L2 inh: GCN5L2 (KAT2A) acetyltransferase inhibition; Q92830; GCN5L2 HAT assay, ThioGlo1 CoA-SH fluorescence; Potency, µM (highest dose often 58.9 µM), inactives show at the top dose activity change, negative = inhibition, hits mostly inhibitors; 0.21% of 390,000 active; AID 504327
Target sequence (Q92830 whole entry, looked up): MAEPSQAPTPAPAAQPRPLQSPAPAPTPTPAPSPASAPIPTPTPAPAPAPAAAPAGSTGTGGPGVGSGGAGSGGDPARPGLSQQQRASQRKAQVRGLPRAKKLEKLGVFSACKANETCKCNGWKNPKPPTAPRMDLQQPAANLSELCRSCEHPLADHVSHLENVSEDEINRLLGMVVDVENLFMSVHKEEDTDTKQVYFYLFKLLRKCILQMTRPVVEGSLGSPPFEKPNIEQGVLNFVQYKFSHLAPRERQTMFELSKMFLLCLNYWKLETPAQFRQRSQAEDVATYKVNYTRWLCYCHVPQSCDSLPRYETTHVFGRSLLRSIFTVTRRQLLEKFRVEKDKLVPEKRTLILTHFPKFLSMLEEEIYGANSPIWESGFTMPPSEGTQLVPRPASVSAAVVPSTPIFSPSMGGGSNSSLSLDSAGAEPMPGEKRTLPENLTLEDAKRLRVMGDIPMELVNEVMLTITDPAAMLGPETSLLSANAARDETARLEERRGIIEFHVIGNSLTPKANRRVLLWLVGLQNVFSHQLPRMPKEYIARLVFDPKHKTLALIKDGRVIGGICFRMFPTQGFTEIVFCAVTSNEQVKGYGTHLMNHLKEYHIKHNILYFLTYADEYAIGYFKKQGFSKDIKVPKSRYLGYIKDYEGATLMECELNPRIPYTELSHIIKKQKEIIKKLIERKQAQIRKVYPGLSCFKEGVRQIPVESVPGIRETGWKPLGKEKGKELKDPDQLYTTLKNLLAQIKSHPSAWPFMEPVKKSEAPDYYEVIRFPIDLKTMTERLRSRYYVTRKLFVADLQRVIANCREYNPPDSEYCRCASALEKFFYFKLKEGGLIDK
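Compounds, pin-transferred from DMSO stocks, meet 20nM GCN5L2 for 15 min before the reaction begins with H3(1-25) peptide (75uM) and acetyl-CoA (70uM). Thiol-reactive ThioGlo1 reports CoA release over 20 min at room temperature.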
DT40 TDP1 no CPT: qHTS for Inhibitors of human tyrosyl-DNA phosphodiesterase 1 (TDP1): qHTS in cells in absence of CPT | DT40 Tdp1-/- hTDP1 cells, no CPT, ATP luminescence, 48 h | Potency, µM (highest dose often 46.2 µM), for the others: at the highest dose activity change, negative = growth inhibition, actives largely listed as inhibitors | 15% of 420,000 active | AID 686978, 2013; also: nearly all actives have a fitted effect of over 55% in size
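Chicken DT40 Tdp1-/- cells complemented with human TDP1, screened without camptothecin (DMSO vehicle only), 400 cells/well. Compounds pin-transferred, cells incubated at 37 °C for at least 48 hr. Growth read as ATP-dependent luminescence (CellTiter-Glo, 30 min at RT).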
PLK1 PBD block: blocks phosphopeptide binding to human PLK1 polo-box domain | AID 720504 | P53350 | Potency, µM, without a hit: max response, negative = inhibition, usual class: inhibitors | 2.8% of 360,000 active | Plk1 PBD binding of FITC phosphopeptide, fluorescence polarization; also: series mostly up to about 57 µM; nearly all actives have a fitted effect of over 65% in size
TDP1 cell CPT: DT40-hTDP1 cell growth loss with CPT | AID 686979 | chicken DT40 Tdp1-/-;hTDP1 cells + 20 nM CPT, ATP luminescence, 48 h | Potency, µM (titrated, usually from 46.2 µM), for inactives: at the top dose activity change, negative = growth inhibition, usual class: inhibitors | 12% of 420,000 active; also: nearly all actives have a fitted effect of over 55% in size
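Chicken DT40 Tdp1-/- cells complemented with human TDP1, 400 cells/well, exposed to compounds plus 20 nM camptothecin for at least 48 h at 37 C; viability read as ATP content by CellTiter-Glo luminescence.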
TDP1 inh: TDP1 (human) enzyme inhibition. Q9NUW8. recombinant TDP1, AlphaScreen DNA substrate cleavage. Potency, µM (highest dose often 130 µM), for the others: top-dose activity change, negative = inhibition, actives largely listed as inhibitors. 0.28% of 350,000 active. AID 485290; also: nearly all actives have a fitted effect of over 40% in size
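Recombinant human Tdp1 (E. coli-expressed, 1 nM final) preincubated with compounds 15 min at room temperature, then 5'-biotin/3'-phosphotyrosine-FITC DNA substrate (15 nM final) added for 5 min. AlphaScreen beads (10 ug/ml final) added 10 min; cleavage lowers signal.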
VDR inh: vitamin D3 receptor (human) inhibition | P11473 | AID 504847 | 0.93% of 400,000 active | VDR-SRC2-3 peptide fluorescence polarization, 2 h | Potency, µM, for inactives: max response, negative = inhibition, most hits filed as inhibitors
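The screen uses fluorescence polarization to detect compounds that interfere with recruitment of the SRC2-3 coactivator peptide to VDR; plates are read after 2 h at room temperature.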
* hit, by the source's call; ? = inconclusive; . = no result given; [ ] = another dose, or the depositor's remark. Most compounds without a hit are left out; they make up all but 18% or so of the library. Calls follow the shape of the dose curve; as a rule, active = well fitted curve in the direction sought with a large enough effect; inconclusive = small, poorly fitted or top-dose-only effect, or another doubt; inactive = no such curve, though single readings can be large; an effect the other way counts as inactive or inconclusive. % is scaled to controls: 0 for no effect and ±100 for the full control effect; potency is read from the fitted curve at half-maximal effect.

SMILES	GCN5L2 inh	DT40 TDP1 no CPT	PLK1 PBD block	TDP1 cell CPT	TDP1 inh	VDR inh
Cc1cccc(CNc2ncncc2-c2ccc(C(=O)N(C)C)cc2)c1	-3.1%	3.66µM*	.	?	.	-4.2%
CCOC(=O)c1sc(NC(=O)c2c(C)nn(Cc3ccccc3)c2C)cc1C	-14.0%	?	2.5%	16.4µM*	6.2%	11.0%
O=C(NCCO)C(=O)NCC1OCCCN1S(=O)(=O)c1cc(F)ccc1F (stereo not drawn)	-6.7%	12.6%	-1.4%	3.9%	1.6%	2.2%
COc1ccc(CN2CCC2(C)C(=O)Nc2cnc3ccccc3c2)c2ccccc12 (stereo not drawn)	.	?	-0.5%	?	.	.
CN(C)CCCN(C(=O)c1ccc2c(c1)CCCC2)c1nc2ccc(F)cc2s1	-10.7%	16.4µM*	1.4%	20.6µM*	7.0%	7.4%
CCCN(CCC)C(=O)c1c[nH]c2ccc(S(=O)(=O)N(C)c3ccc(Cl)cc3)cc2c1=O	-8.1%	?	.	?	0.0%	0.2%
COc1cccc(-c2nc(CS(=O)(=O)CC(=O)Nc3cccc(C(C)=O)c3)c(C)o2)c1	-2.1%	?	23.8µM*	?	4.7%	?
COc1ccc(NC(=O)CN(C)C(=O)C(C)Oc2ccc(Br)cc2)cc1 (stereo not drawn)	-3.6%	-17.5%	4.0%	-0.4%	-6.6%[0.505 µM]	5.7%
N#C/C(C(=O)N1CCCCC1)=C1\Nc2ccccc2S1	-12.3%	?	-14.5%	2.8%	3.3%	4.9%
O=C(/C=C/c1cccs1)Nc1cccc(NC(=O)/C=C/c2cccs2)n1	-3.5%	8.2µM*	3.7%	11.6µM*	5.3%	-23.1%
O=C(O)CSc1ncnc2c1sc1nc(-c3ccccc3)c3c(c12)CCC3	?	?	29.9µM*	-24.3%	5.2%	-10.9%
O=C(NCCCCc1ccccc1)c1cccc(NC(=O)C2CC2)c1	.	?	18.9µM*	?	.	79.4µM*
CC(C)(C)[C@H]1COC(=O)[C@@H](Cc2ccc(F)cc2)CC/C=C/C[C@@H](CC(=O)N[C@@H](CO)Cc2ccccc2)C(=O)N1	-10.8%	16.4µM*	2.0%	-108.9%	-0.1%	0.5%
O=C(NC(=S)Nc1nc2ccccc2s1)c1cccs1	-1.9%	18.4µM*	?	16.4µM*	3.4%	-11.6%
CC1(C)C(C=C(Cl)Cl)C1C(=O)Nc1ccc([N+](=O)[O-])cc1 (stereo not drawn)	-12.3%	16.4µM*	-8.5%	18.4µM*	-2.3%	-7.4%
O=C(N/N=C\c1ccc(-c2ccc([N+](=O)[O-])cc2)o1)c1ccc2c(c1)OCO2	-0.5%	-16.9%	-2.9%	-24.1%	4.4%	-12.3%
COc1ccc(C2=CC3=C(Br)C(=O)C(C)(OC(=O)c4cccs4)C(=O)C3=CO2)cc1 (stereo not drawn)	.	?	8.44µM*	?	2.5%	-28.0%
Cc1ccc(S(=O)(=O)N2[C@H](CC(=O)c3cccs3)OC[C@@H]2C)cc1	.	23.1µM*	6.0%	?	.	.
CCOC(=O)c1ccccc1NC(=O)NCc1c(-n2cccc2)sc2c1CCCC2	-5.0%	?	.	?	2.9%	9.5%
CNS(=O)(=O)c1cc(-c2nnc(Nc3cc(C)ccc3C)c3ccccc23)ccc1C	-9.2%	20.6µM*	.	20.6µM*	-1.3%[12.3 µM]	-3.6%
CCOc1ccc(OCC)c(-c2c(=O)n(OCc3ccccc3Br)c3ccccc3[n+]2[O-])c1	-6.2%	8.91µM*	-6.8%	10µM*	2.0%	-6.7%
CCN(c1ccccc1)S(=O)(=O)c1ccc(C(=O)Nc2ccncc2)cc1	-11.2%	20.6µM*	-12.6%	23.1µM*	0.0%	-13.2%
O=C(CNC(=O)c1ccc(Br)o1)NCc1ccccc1Cl	1.5%	-2.9%	-6.7%	11.5%	4.4%	2.3%
COC(=O)c1sc(NC(=O)c2ccco2)c(C#N)c1C	-4.3%	3.3%	23.8µM*	-18.5%	1.9%	4.6%
CC(=O)c1ccc(OCc2cc(C(=O)N(C)Cc3cc(C)no3)no2)cc1	-16.1%	-22.9%	-3.5%	-11.8%	3.2%	2.6%
SMILES	GCN5L2 inh	DT40 TDP1 no CPT	PLK1 PBD block	TDP1 cell CPT	TDP1 inh	VDR inh
O=C(Nc1ccc(-c2n[nH]c(=S)o2)cc1)c1ccccc1	-25.2%	-6.4%	?	4.7%	.	-8.5%
O=C(CN1CCOCC1)Nc1cc(C(F)(F)F)ccc1Cl	-6.2%	-21.5%	21.2µM*	-23.3%	1.3%	?
Cc1ccc(Nc2nc3ccccc3[nH]2)nc1	-2.7%	16.4µM*	1.3%	?	5.2%	-6.6%
Cc1ccc(NC(=O)c2ccc([N+](=O)[O-])s2)cc1S(=O)(=O)N1CCOCC1	-3.3%	16.4µM*	?	16.4µM*	-1.2%	-9.2%
CCn1c(=S)sc2c(=O)n(CC(=O)Nc3ccccc3C(F)(F)F)c(C)nc21	-11.2%	?	-13.2%	-23.1%	44.7µM*	-9.9%
COc1ccc(CCN2CC(O)=C(c3nc4ccccc4c(=O)[nH]3)C2=N)cc1OC	-0.8%	18.4µM*	-0.1%	?	5.5%	-9.0%
CC1=C(c2ccc(C(C)C)cc2)S(=O)(=O)N=C1N1CCC(C(=O)NCc2ccccc2)CC1	-16.2%	?	.	?	5.8%	2.9%
COc1ccc(NC(=S)N2CCC(Cc3ccccc3)CC2)cc1	-3.2%	5.17µM*	-7.5%	10.3µM*	5.5%	-7.0%
COc1ccc(S(=O)(=O)Nc2ccc(-n3cnnn3)cc2)cc1[N+](=O)[O-]	-3.1%	-29.8%	-9.7%	-11.4%	-5.1%	7.3%
CN(Cc1ccccc1)C(=O)C1CCN(S(=O)(=O)Cc2ccccc2)CC1	-2.0%	-19.9%	.	-2.0%	2.9%	13.4%
COc1ccc(NC(=O)N2CCN(Cc3nc4ccc(C)cc4o3)CC2)cc1OC	-1.0%	-7.3%	.	-14.4%	-6.2%	16.3%
COc1cccc(CNCCO)c1OCc1ccccc1Cl	-0.9%	-3.1%	-1.8%	4.6%	2.7%	1.1%
Cc1ccc(-c2onc3ccc(C=O)cc23)cc1	-1.4%	18.4µM*	?	16.4µM*	7.0%	23.3%
O=C(NC(=S)Nc1cc(Cl)ccc1Cl)c1ccco1	.	-7.9%	4.6%	-0.3%	.	.
c1ccc(-c2c[nH]c3[n+]2CCCCC3)cc1	-0.3%[0.501 µM]	9.2µM*	-5.9%	-29.4%	-9.5%	1.6%
COc1ccc(NC(=S)N2CCN(Cc3ccccc3)CC2)cc1	-5.5%	?	-9.0%	3.8%	5.3%	-15.6%
CCOc1ccc(NC(=O)CN(C)C(=O)c2sc3ccccc3c2Cl)cc1OCC	-6.0%	?	-0.5%	-26.5%	.	-4.4%
CC1Cc2ccccc2N1C(=O)CSc1nc2cc3c(cc2cc1C#N)OCO3 (stereo not drawn)	-8.1%	?	3.1%	?	0.0%	1.3%
COc1cccc(-c2nn3c(-c4ccccn4)nnc3s2)c1	0.9%	?	-8.3%	?	6.1%	4.4%

Screening results (PubChem)
